Results taken from PubChem BioAssay (NCATS).
Several values for one entry are separate records, joined by “and”; a condition that tells them apart may be missing. Identical values can stand only once. Results filed as inconclusive are left out. Activity calls are given as the source filed them. Calls come from the whole dose curve; as a rule, active = well fitted curve in the direction sought with a large enough effect; inconclusive = small, poorly fitted or top-dose-only effect, or another doubt; inactive = no such curve, though single readings can be large; an effect the other way counts as inactive or inconclusive.

What was measured:
[1] = target: Cellular tumor antigen p53 (Homo sapiens) (UniProt P04637); experiment: Primary qHTS for small molecule compounds that upregulate eGFP-tagged delta133p53alpha (in N-terminal) cells. (AID 2060322); settings: NCI-H358 eGFP-delta133p53alpha fluorescence, 24 h; activation: active compounds read high;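 note: cells pre-induced with doxycycline then dosed without doxycycline; series mostly up to about 56 µM; 0% = DMSO vehicle and 100% = reference activator; nearly all actives have a fitted effect of over 75% in size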
Summary of the method: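 NCI-H358 cells pre-induced 24 h with 10 ng/ml doxycycline for eGFP-delta133p53alpha, plated dox-free and exposed 24 h at 37C to titrated compounds. Fixed, Hoechst-stained; gated GFP peak intensity by laser scanning cytometry, normalized to DMSO (0%) and 57.5 uM 5-azacytidine (100%).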

[2] = BET inhibitor-based combinations targeting novel dependencies in MECOM-rearranged (r) AML: SET-2 cell line (AID 2202231); settings: SET-2 AML cells viability, CellTiter-Glo luminescence, 48 h; viability: active compounds read low, concentration not given here; note: nearly all actives have a fitted effect of over 35% in size; note: potency is the fitted concentration of half-maximal effect;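 for viability: plate controls were DMSO treated cells for no effect and wells without cells for full effect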
Summary of the method: (§1)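 A 48 hr incubation preceded viability reading by CellTiter-Glo, with 15 min room-temperature development. Dose series had 11 points; normalization used DMSO and empty wells; AUC was computed and mean-centered per line as Z-AUC.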

[3] = BET inhibitor-based combinations targeting novel dependencies in MECOM-rearranged (r) AML: OCI-AML3 cell line (AID 2202232); settings: Potency: OCI-AML3 viability; note: nearly all actives have a fitted effect of over 35% in size; note: potency is the fitted concentration of half-maximal effect;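 for viability (% of control): series mostly up to about 46 µM; plate controls were DMSO vehicle wells for no effect and wells without cells for full effect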
Summary of the method: as §1

[4] = BET inhibitor-based combinations targeting novel dependencies in MECOM-rearranged (r) AML: MV-4-11 cell line (AID 2202233); note: nearly all actives have a fitted effect of over 45% in size; note: potency is the fitted concentration of half-maximal effect;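 for viability, % of control: plate controls were DMSO for no effect and blank wells for full effect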
Summary of the method: (§2)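 Each compound is tested in an 11-point concentration series against 500 seeded cells/well for 48 hr. The luminescent viability signal is normalized to DMSO and blank wells, then reduced to AUC and a cell-line-centred Z-AUC.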

[5] = BET inhibitor-based combinations targeting novel dependencies in MECOM-rearranged (r) AML: HNT-34 cell line (AID 2202234); note: nearly all actives have a fitted effect of over 35% in size; note: potency is the fitted concentration of half-maximal effect;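 for viability (% of control): plate controls were vehicle wells for no effect and cell-free wells for full effect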
Summary of the method: as §2

[6] = BET inhibitor-based combinations targeting novel dependencies in MECOM-rearranged (r) AML: UCSD-AML1 cell line (AID 2202235); note: nearly all actives have a fitted effect of over 40% in size; note: potency is the fitted concentration of half-maximal effect;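 for viability (% of control): series mostly up to about 46 µM; plate controls were DMSO vehicle wells for no effect and blank wells for full effect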
Summary of the method: as §2

[7] = BET inhibitor-based combinations targeting novel dependencies in MECOM-rearranged (r) AML: AML-191 cell line (AID 2202236; note: nearly all actives have a fitted effect of over 35% in size; note: potency is the fitted concentration of half-maximal effect;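 for viability (% of control): plate controls were vehicle wells for no effect and wells without cells for full effect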)
Summary of the method: as §1

[8] = BET inhibitor-based combinations targeting novel dependencies in MECOM-rearranged (r) AML: AML-194 cell line (AID 2202237; note: nearly all actives have a fitted effect of over 40% in size; note: potency is the fitted concentration of half-maximal effect;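 for viability (% of control): plate controls were vehicle wells for no effect and wells without cells for full effect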)
Summary of the method: as §1

Cellular tumor antigen p53 (Homo sapiens), sequence (P04637 whole entry, looked up): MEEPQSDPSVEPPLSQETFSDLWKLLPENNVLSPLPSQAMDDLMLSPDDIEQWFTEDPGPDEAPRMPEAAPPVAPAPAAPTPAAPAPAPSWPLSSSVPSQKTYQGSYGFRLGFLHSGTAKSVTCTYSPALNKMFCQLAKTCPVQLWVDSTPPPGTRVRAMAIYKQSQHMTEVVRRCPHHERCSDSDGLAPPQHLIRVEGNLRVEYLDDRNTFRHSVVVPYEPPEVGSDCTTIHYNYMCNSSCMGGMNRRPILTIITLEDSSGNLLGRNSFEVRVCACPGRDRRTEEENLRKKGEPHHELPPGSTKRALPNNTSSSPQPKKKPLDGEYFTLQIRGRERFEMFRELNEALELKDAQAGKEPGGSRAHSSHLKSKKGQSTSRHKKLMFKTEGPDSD

Cc1ccc2c(=O)c3cccc(CC(=O)O)c3oc2c1C
inactive: activation [1] 16.3% | viability [2] 108% | Potency [3] | Potency [4] | Potency [5] | Potency [6] | Potency [7] | Potency [8]

O=C(O)C(=O)Nc1cccc(-c2nn[nH]n2)c1
inactive: activation [1] -3.95% | viability [2] 121% | Potency [3] | Potency [4] | Potency [5] | Potency [6] | Potency [7] | Potency [8]

Cc1cc2nc3c(=O)[nH]c(=O)nc-3n(CC(O)C(O)C(O)CO)c2cc1C (centres undefined)
inactive: activation [1] -37.4% | viability [2] 106% | Potency [3] | Potency [4] | Potency [5] | Potency [6] | Potency [7] | Potency [8]

CCOC(=O)[C@H](CCc1ccccc1)N[C@@H](C)C(=O)N1[C@H](C(=O)O)C[C@@H]2CCC[C@@H]21
inactive: activation [1] 5.08% | viability [2] 108% | Potency [3] | Potency [4] | Potency [5] | Potency [6] | Potency [7] | Potency [8]

N[C@@]1(C(=O)O)CS(=O)(=O)[C@H]2[C@H](C(=O)O)[C@H]21
inactive: activation [1] -21.5% | viability [2] 114% | Potency [3] | Potency [4] | Potency [5] | Potency [6] | Potency [7] | Potency [8]

Cc1ccsc1C(=CCCN1CCC[C@@H](C(=O)O)C1)c1sccc1C
active: Potency [3] 0.468 µM
inactive: activation [1] -19.8% | viability [2] 112% | Potency [4] | Potency [5] | Potency [6] | Potency [7] | Potency [8]

CC(C)(CO)[C@@H](O)C(=O)NCCC(=O)O
inactive: activation [1] -14.4% | viability [2] 117% | Potency [3] | Potency [4] | Potency [5] | Potency [6] | Potency [7] | Potency [8]

O=P(O)(O)C(O)(Cn1ccnc1)P(=O)(O)O
inactive: activation [1] -20.1% | viability [2] 112% | viability (% of control) [3] 121% [at 5.12 µM] | viability, % of control [4] 141% [at 5.12 µM] | viability (% of control) [5] 108% [at 5.12 µM] | viability (% of control) [6] 117% [at 5.12 µM] | viability (% of control) [7] 112% [at 5.12 µM] | viability (% of control) [8] 119% [at 5.12 µM]

NC(=O)c1cccnc1
inactive: activation [1] -14.2% and 9.71% | viability [2] 106% | Potency [3] | Potency [4] | Potency [5] | Potency [6] | Potency [7] | Potency [8]

C[C@]12C=CC(=O)C=C1CC[C@@H]1[C@@H]2[C@@H](O)C[C@@]2(C)[C@H]1CC[C@]2(O)C(=O)CO
inactive: activation [1] -4.18% | viability [2] 103% | Potency [3] | Potency [4] | Potency [5] | Potency [6]
active: Potency [7] 372 nM | Potency [8] 1.18 µM

CCOC(=O)C1=C[C@@H](OC(CC)CC)[C@H](NC(C)=O)[C@@H](N)C1
inactive: activation [1] -8.89% | viability [2] 112% | Potency [3] | Potency [4] | Potency [5] | Potency [6] | Potency [7] | Potency [8]

COc1cc(C(=O)NS(=O)(=O)c2ccccc2C)ccc1Cc1cn(C)c2ccc(NC(=O)OC3CCCC3)cc12
inactive: activation [1] 105% | viability [2] 119% | Potency [3] | Potency [4] | Potency [5] | Potency [6] | Potency [7] | Potency [8]

CN(CCOc1ccc(CC2SC(=O)NC2=O)cc1)c1ccccn1 (centres undefined)
inactive: activation [1] 6.69% and 5.38% | viability [2] 102% | Potency [3] | Potency [4] | Potency [5] | Potency [6] | Potency [7] | Potency [8]

Oc1c(Cl)cc(Cl)c2cccnc12
active: Potency [2] 8.33 µM | Potency [3] 16.6 µM | Potency [4] 11.8 µM | Potency [5] 4.17 µM | Potency [6] 5.25 µM | Potency [7] 8330 nM | Potency [8] 8.33 µM
inactive: activation [1] 16.4% and -7.96%

CCn1cc(C(=O)O)c(=O)c2cc(F)c(N3CCNCC3)cc21
inactive: activation [1] -8.37% and 13.6% | viability [2] 96.1% | Potency [3] | Potency [4] | Potency [5] | Potency [6] | Potency [7] | Potency [8]

CCc1cc(C(N)=S)ccn1
inactive: activation [1] -7.53% and 9.71% | viability [2] 109% | Potency [3] | Potency [4] | Potency [5] | Potency [6] | Potency [7] | Potency [8]

CCOCC(O)COc1ccc(NC(=O)CC[S+](C)C)cc1 (centres undefined)
inactive: activation [1] -1.78% | viability [2] 62.2% | Potency [3] | Potency [4] | Potency [5] | Potency [6] | Potency [7] | Potency [8]

N=c1ccn2c(n1)O[C@H]1[C@@H](O)[C@@H](CO)O[C@H]12
active: Potency [2] 1.05 µM | Potency [3] 5.25 µM | Potency [4] 1.32 µM | Potency [5] 0.235 µM | Potency [6] 0.0833 µM | Potency [7] 235 nM | Potency [8] 0.118 µM
inactive: activation [1] 18.1%
